# Measurements taken from the supplement of paper PMC6555819.
# How the values were obtained:
# Assay in all cases: PBM binding z-score (relative to random genomic background probes); higher = stronger binding; sequences stand for … in GC…GCGATTGACAGCGTAGAATGAAGG
# [1] = tested on: FXR:RXRa (NR concentration 270 nM, RXRa partner concentration 90 nM)
# Summary of the method: (§1)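 Custom Agilent 4×180K protein-binding microarrays carried double-stranded probes, each with a 34-nt variable region. These regions held direct-repeat seeds, single-nucleotide variants, half-site ablations and random human genomic background sequences. Ligand-free nuclear receptor dimers were incubated on the arrays for 1 h, antibodies against each partner (one per run) detected binding, and scanned fluorescence was regression-normalized. Binding z-scores take the random background probes as reference.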
# [2] = tested on: LXRa:RXRa (NR concentration 270 nM, RXRa partner concentration 90 nM)
# Summary of the method: as §1
# [3] = tested on: LXRa homodimer (NR concentration 270 nM)
# Summary of the method: as §1
# [4] = tested on: LXRb:RXRa (NR concentration 270 nM, RXRa partner concentration 90 nM)
# Summary of the method: as §1
# [5] = tested on: LXRb homodimer (NR concentration 270 nM)
# Summary of the method: as §1
# [6] = tested on: PPARa:RXRa (NR concentration 270 nM, RXRa partner concentration 90 nM)
# Summary of the method: as §1
# [7] = tested on: PPARg:RXRa (NR concentration 180 nM, RXRa partner concentration 90 nM)
# Summary of the method: as §1
# [8] = tested on: PPARg:RXRa 270nM:90nM, anti-RXR (NR concentration 270 nM, RXRa partner concentration 90 nM)
# Summary of the method: as §1
# [9] = tested on: PPARg:RXRa 30nM:10nM, anti-RXR (NR concentration 30 nM, RXRa partner concentration 10 nM)
# Summary of the method: as §1
# [10] = tested on: PPARg:RXRa 90nM:30nM, anti-RXR (NR concentration 90 nM, RXRa partner concentration 30 nM)
# Summary of the method: as §1
# [11] = tested on: PPARg:RXRa DBDmut IVT, anti-RXR (DBD mutation: RXRa K156A/R161A, NR concentration 270 nM, RXRa partner concentration 90 nM)
# Summary of the method: as §1
# [12] = tested on: PPARg:RXRa IVT, anti-PPARg (NR concentration 270 nM, RXRa partner concentration 90 nM)
# Summary of the method: as §1
# [13] = tested on: PPARg DBDmut:RXRa IVT, anti-PPARg (DBD mutation: PPARg1 K132A/R137A, NR concentration 270 nM, RXRa partner concentration 90 nM)
# Summary of the method: as §1
# [14] = tested on: PPARg DBDmut IVT, anti-PPARg (DBD mutation: PPARg1 K132A/R137A, NR concentration 270 nM)
# Summary of the method: as §1
# [15] = tested on: PPARg homodimer (NR concentration 180 nM)
# Summary of the method: as §1
# [16] = tested on: PXR:RXRa (NR concentration 270 nM, RXRa partner concentration 90 nM)
# Summary of the method: as §1
# [17] = tested on: PXR homodimer (NR concentration 270 nM)
# Summary of the method: as §1
# [18] = tested on: RARa:RXR (NR concentration 270 nM, RXRa partner concentration 90 nM)
# Summary of the method: as §1
# [19] = tested on: RARa homodimer (NR concentration 270 nM)
# Summary of the method: as §1
# [20] = tested on: RARb:RXRa (NR concentration 270 nM, RXRa partner concentration 90 nM)
# Summary of the method: as §1
Sequence,PBM binding z-score [1],PBM binding z-score [2],PBM binding z-score [3],PBM binding z-score [4],PBM binding z-score [5],PBM binding z-score [6],PBM binding z-score [7],PBM binding z-score [8],PBM binding z-score [9],PBM binding z-score [10],PBM binding z-score [11],PBM binding z-score [12],PBM binding z-score [13],PBM binding z-score [14],PBM binding z-score [15],PBM binding z-score [16],PBM binding z-score [17],PBM binding z-score [18],PBM binding z-score [19],PBM binding z-score [20]
GGAACGAGGGGAAAGTTGATAGCATCTGTCGACG,-0.0769,-0.0261,-0.204,0.087,0.0705,2.88,4.27,6.01,3.53,6.53,1.59,1.99,0.258,-1.07,0.339,-0.114,-0.142,-0.0298,0.277,0.213
TCTATTAGTTGATTAGGGCAACTGAAACAGCGGA,0.195,0.677,0.0182,0.747,0.522,0.782,0.0466,1.87,3.5,2.6,2.22,1.45,1.14,0.725,-0.0911,0.233,0.247,0.283,0.703,0.768
TCATATAGGTAAATGCTAAGTGAAAGTCCGATCT,1.1,0.928,0.284,0.773,-0.0273,1.17,0.762,2.04,3.9,2.9,4.03,2.11,0.478,0.946,0.521,0.632,0.372,0.974,0.763,0.453
ATCTCTAGGTAACAAGTTCAGTGATAGAGAGGAC,0.623,0.613,0.594,0.524,1.01,1.34,1.67,1.87,1.19,1.53,3.07,2.7,1.93,1.91,1.18,1.7,1.97,0.777,1.13,1.69
GCGACTGGGGCAACAGCAGGTTACCATAACTTAA,0.03,1.28,-0.408,0.734,-0.94,1.25,1.43,1.47,-0.0459,0.485,4.72,3.85,-0.661,-0.485,0.0811,0.146,-0.288,0.56,-0.561,1.02
ATCGCTAGGTAACAAGTTCAGTGAAAGAGAGGAC,-0.045,0.0443,-0.0365,-0.0294,-0.328,0.506,0.393,0.468,-0.139,0.219,-0.0634,0.674,0.226,0.479,0.192,1.13,1.05,0.46,-0.284,1.38
GGAACGAGGGCCTTCGAGTTGATAGCATGGCGAT,-0.344,-0.805,-0.648,-0.91,-1.22,-0.579,0.209,-0.359,-0.539,-0.758,0.104,-0.566,-0.653,-1.28,-1.03,-0.313,-0.534,-0.659,-0.765,-0.306
CATCGGAGGACAGAAGGTCAGAGCTGTCCGCTTT,1.15,1.44,0.265,0.77,-0.44,1.8,0.369,1.27,-0.542,0.627,-0.292,0.418,-0.481,-1.29,0.568,1.12,-0.438,1.86,-0.23,2.86
TCTTGTAGATCAGCAGATTAAGAAAGCTGGCCAA,-0.0778,-0.0855,-0.478,-0.134,-0.494,0.385,-0.628,0.95,2.75,1.92,1.64,-0.0378,-0.256,0.452,-0.374,-0.148,-0.568,-0.157,0.205,-0.229
